Assay results as given in PubChem BioAssay.
Calls of active or inactive are those of the source.

How the values were obtained:
[1] = anti-His antibody binders, primary screen, artefact control for SMM control protein annotation, biochemical, small-molecule microarray, 635 nm fluorescence (AID 1128); conditions: anti-His Alexa647 antibody binding, higher = more signal;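 note: score merges feature fluorescence with signal-to-noise for each printed compound spot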
[2] = test system: Human papillomavirus type 1a E7 protein (residues 1-88); test: HPV1a E7 small-molecule binders, primary screen, biochemical, small-molecule microarray, residues 1-88, 635 nm (AID 1129); conditions: small-molecule microarray binding, fluorescence 635 nm; higher = more signal
[3] = target: Focal adhesion kinase 1 (Homo sapiens) (UniProt Q05397); test: small-molecule microarray binders of FAK, primary screen, biochemical, 635/667 nm fluorescence, BSA, DTT (AID 1130); conditions: PTK2 binding, 635 nm fluorescence, higher = more signal;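 note: composite of spot emission at 667 nm and signal to noise over triplicate slides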
[4] = test system: Fibrinogen (Alexa647-labelled); test: fibrinogen binders on compound microarrays, profiling panel, artefact control for SMM control-protein annotation, biochemical, small-molecule microarray, 635/667 nm fluorescence (AID 1131); conditions: fibrinogen-A647 binding fluorescence, higher = more signal;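 note: z-score merges 667 nm fluorescence with per-spot signal-to-noise over triplicate slides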
[5] = target: Follistatin (Homo sapiens) (UniProt P19883); test: follistatin binders on small-molecule microarrays, primary screen, biochemical, small-molecule microarray, 635/667 nm fluorescence (AID 1132); conditions: FST binding, 635 nm fluorescence, higher = more signal
[6] = target: Fibroblast growth factor 2 (Homo sapiens) (UniProt P09038); test: FGF2 binders on small-molecule microarrays, primary screen, biochemical, small-molecule microarray, 635/667 nm fluorescence (AID 1133); conditions: small-molecule microarray binding, FGF2, fluorescence 635/667; higher = more signal
[7] = mitochondrial membrane potential change in A549 cells, profiling panel, cell-based, JC-1 fluorescence, basal, 24 h, 100 nL (AID 1138); conditions: higher = more signal;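 note: A549 lung adenocarcinoma cells under basal conditions with no added stimulus; test concentration not given here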
Lefty1 = Lefty1 binders on small-molecule microarrays, primary screen, biochemical, small-molecule microarray, 635/667 nm fluorescence (AID 1139); conditions: small-molecule microarray binding, fluorescence 635/667; higher = more signal
[8] = test system: wheat germ agglutinin (Triticum aestivum), Alexa647-labelled; test: wheat germ agglutinin binders on compound microarrays, profiling panel, artefact control for SMM control-protein annotation, biochemical, small-molecule microarray, 635/667 nm fluorescence (AID 1140); conditions: WGA-A647 binding, 635 nm fluorescence, higher = more signal;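 note: score merges 667 nm feature emission with signal to noise over triplicate slides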
[9] = target: Luciferin 4-monooxygenase (Photinus pyralis) (UniProt P08659); test: firefly luciferase enzyme inhibitors, primary screen, biochemical, luminescence, purified enzyme, 2006 set (AID 1141); conditions: SteadyGlo luminescence, 30 min, higher = more signal, called active from +8 up or from −8 down;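 note: cell-free assay with purified firefly luciferase at 100 ng per well in PBS; test concentration not given here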
Chain of Luciferin 4-monooxygenase (Photinus pyralis) (P08659 whole entry, looked up): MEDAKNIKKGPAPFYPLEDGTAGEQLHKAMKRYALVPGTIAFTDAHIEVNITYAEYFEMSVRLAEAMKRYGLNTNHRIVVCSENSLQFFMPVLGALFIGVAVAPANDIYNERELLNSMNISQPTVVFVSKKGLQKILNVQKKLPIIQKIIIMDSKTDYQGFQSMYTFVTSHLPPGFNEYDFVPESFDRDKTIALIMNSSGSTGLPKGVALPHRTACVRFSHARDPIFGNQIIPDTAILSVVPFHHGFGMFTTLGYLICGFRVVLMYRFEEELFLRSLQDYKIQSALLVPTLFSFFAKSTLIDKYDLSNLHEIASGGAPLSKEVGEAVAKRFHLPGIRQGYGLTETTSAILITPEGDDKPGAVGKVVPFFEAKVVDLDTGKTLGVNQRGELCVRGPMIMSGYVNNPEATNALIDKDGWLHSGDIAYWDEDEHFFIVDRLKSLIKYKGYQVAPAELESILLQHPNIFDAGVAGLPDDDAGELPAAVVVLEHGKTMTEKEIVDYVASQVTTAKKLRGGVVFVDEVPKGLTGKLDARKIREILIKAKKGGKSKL

Chain of Focal adhesion kinase 1 (Homo sapiens) (Q05397 whole entry, looked up): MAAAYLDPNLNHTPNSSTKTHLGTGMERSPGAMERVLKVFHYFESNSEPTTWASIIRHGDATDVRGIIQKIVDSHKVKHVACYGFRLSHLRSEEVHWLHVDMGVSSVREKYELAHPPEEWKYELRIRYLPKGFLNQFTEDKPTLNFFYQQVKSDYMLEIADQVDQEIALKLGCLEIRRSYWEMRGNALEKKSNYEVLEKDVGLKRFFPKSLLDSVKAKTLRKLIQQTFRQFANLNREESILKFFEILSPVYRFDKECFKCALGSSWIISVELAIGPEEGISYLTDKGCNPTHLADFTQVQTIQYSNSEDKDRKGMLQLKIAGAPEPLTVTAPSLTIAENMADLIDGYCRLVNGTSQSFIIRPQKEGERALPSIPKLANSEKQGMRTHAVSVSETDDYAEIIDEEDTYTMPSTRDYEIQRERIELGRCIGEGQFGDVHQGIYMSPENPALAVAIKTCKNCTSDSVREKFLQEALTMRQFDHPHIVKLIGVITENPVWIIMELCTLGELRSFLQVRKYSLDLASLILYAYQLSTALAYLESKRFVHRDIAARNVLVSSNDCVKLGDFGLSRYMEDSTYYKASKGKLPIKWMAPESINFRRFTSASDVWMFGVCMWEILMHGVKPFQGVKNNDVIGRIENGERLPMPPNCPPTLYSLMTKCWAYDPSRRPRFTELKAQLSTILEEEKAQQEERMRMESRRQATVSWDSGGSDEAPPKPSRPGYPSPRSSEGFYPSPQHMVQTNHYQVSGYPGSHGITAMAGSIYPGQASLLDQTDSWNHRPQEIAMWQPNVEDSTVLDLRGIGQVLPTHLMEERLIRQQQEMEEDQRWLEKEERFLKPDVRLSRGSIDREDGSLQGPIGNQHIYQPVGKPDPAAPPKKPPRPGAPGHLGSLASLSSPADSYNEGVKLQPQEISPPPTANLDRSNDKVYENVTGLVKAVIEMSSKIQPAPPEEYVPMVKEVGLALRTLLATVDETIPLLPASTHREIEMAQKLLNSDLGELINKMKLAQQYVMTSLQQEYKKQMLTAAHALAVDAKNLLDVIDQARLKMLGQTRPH
Chain of Follistatin (Homo sapiens) (P19883 whole entry, looked up): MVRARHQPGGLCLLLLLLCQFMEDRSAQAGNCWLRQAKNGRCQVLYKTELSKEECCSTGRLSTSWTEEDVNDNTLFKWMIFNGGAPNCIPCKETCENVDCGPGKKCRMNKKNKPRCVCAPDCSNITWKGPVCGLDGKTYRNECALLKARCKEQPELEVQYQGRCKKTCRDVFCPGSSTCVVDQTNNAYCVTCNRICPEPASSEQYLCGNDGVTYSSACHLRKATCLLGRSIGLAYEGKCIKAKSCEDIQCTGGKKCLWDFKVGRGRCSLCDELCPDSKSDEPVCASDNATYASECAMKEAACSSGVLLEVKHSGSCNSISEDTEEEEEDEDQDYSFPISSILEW
Chain of Fibroblast growth factor 2 (Homo sapiens) (P09038 whole entry, looked up): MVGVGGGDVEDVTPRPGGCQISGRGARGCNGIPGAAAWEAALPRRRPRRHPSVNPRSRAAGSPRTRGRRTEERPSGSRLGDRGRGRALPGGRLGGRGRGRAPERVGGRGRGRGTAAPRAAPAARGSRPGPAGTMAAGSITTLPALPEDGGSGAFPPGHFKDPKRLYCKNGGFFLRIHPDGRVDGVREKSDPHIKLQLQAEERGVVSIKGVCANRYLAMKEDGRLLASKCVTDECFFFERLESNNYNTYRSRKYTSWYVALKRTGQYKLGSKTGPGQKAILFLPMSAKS

Compound | composite z-score [1] | composite z-score [2] | composite z-score [3] | composite z-score [4] | composite z-score [5] | composite z-score [6] | z-score [7] | composite z-score (Lefty1) | composite z-score [8] | z-score [9]
O=C1C2C=CC(C(O)c3cccs3)N(Nc3ccc([N+](=O)[O-])cc3)C2C(=O)N1c1ccccc1 (stereo not given) | 0.482 | 1.11 | 0.894 | 0.697 | 0.337 | -0.105 | -0.908 | -0.457 | 0.844 | 1.1 (inactive)
COCCOC(=O)N1C(=O)[C@@]2(c3cc(C#CC4(O)CCCCCC4)ccc31)[C@H](c1ccc(O)cc1)N1[C@H](c3ccccc3)[C@H](c3ccccc3)OC(=O)[C@H]1[C@@H]2C(=O)N1CCCCCCC1 | 1.01 | 1.19 | 0.817 | 0.605 | 1.39 | 0.608 | 0.7 | 0.851 | 0.907 | -0.552 (inactive)
[N-]=[N+]=Nc1ccccc1[C@H]1OC(c2ccc(OCCCO)cc2)=N[C@@]1(Cc1ccccc1)C(=O)NCC(O)CO (stereo not given in full) | 1.67 | 1.21 | 0.0145 | 0.959 | 1.06 | -0.551 | 0.586 | -0.498 | 0.966 | -5.02 (inactive)
COc1ccc(C#Cc2ccc3c(c2)[C@]2(C(=O)N3)[C@H](C(=O)O)[C@H]3C(=O)O[C@H](c4ccccc4)[C@H](c4ccccc4)N3[C@@H]2c2ccccc2OCCO)cc1 | 3.16 | 1.17 | 0.352 | 0.955 | 1.19 | 1.25 | -2.71 | 1.04 | 1.02 | -5.71 (inactive)
CCCC[C@H]1C[C@@H]1[C@@H]1N(C(C)=O)[C@H](c2cccc(OC)c2)CC12CC2 | -0.101 | 0.173 | 0.17 | 0.832 | -0.631 | -0.532 | 0.605 | -0.613 | 0.133 | 2.15 (inactive)
[N-]=[N+]=Nc1ccccc1[C@@H]1OC(c2ccc(OCCCO)cc2)=N[C@]1(CCS(=O)(=O)c1ccccc1)C(=O)NCC(O)CO (stereo not given in full) | 0.592 | 0.794 | 0.131 | 0.911 | 0.518 | -0.0365 | -0.298 | -0.285 | 1.02 | -9.87 (active)
CC(C)[Si](C#CCCc1ccccc1)(O[C@H](c1ccccc1)c1cn(Cc2ccccc2)nn1)C(C)C | 0.269 | 1.09 | 0.104 | 0.642 | 0.709 | 0.368 | 0.26 | 0.919 | 0.782 | 0.898 (inactive)
O=C(NCC(O)CO)C1N=C(c2ccc(OCCCO)cc2)N(c2ccccc2)O1 (stereo not given) | 0.703 | 0.697 | -0.102 | 0.0565 | 1.38 | 1.32 | 0.42 | 0.876 | 0.471 | -10.9 (active)
CC(C)=CCCC(C)=CC(O)C1C=CC2C(=O)NC(=O)C2N1Nc1ccc(Cl)cc1Cl (stereo not given) | 0.0944 | 1.19 | 1.15 | 0.44 | 1.29 | -0.935 | -0.974 | 0.0724 | 0.863 | -0.889 (inactive)
COc1ccc([Si](C)(C)[C@@H]2[C@@H](CC(=O)N3Cc4ccccc4C[C@H]3CO)O[C@]3(C(=O)N(Cc4cccc(N5CCOC5=O)c4)c4ccccc43)[C@H]2C)cc1 | 1.23 | 0.402 | 0.0975 | 0.0735 | 1.41 | 1.4 | -0.661 | 1.54 | -0.244 | 0.274 (inactive)
CC1CC/C=C\[C@H]2OC34C=CCN(Cn5nnc6ccccc65)C(=O)[C@H]3N(CCCCCCO)C(=O)[C@@H]4C2C(=O)O1 (stereo not given in full) | 0.965 | -0.506 | -0.121 | -0.627 | -1.45 | -1.09 | 0.966 | -0.654 | -0.435 | 0.152 (inactive)
C=CC[C@]1(C(=O)NCC(O)CO)COC(c2ccc(OCCCO)cc2)=N1 (stereo not given in full) | -0.493 | 0.57 | -0.0726 | -1.36 | 0.821 | 1.01 | -0.565 | -0.513 | -0.326 | 0.0208 (inactive)
CCOC(=O)C1=CC[C@@H](c2ccc(OC)cc2)N(S(=O)(=O)c2ccc(C)cc2)[C@H]1c1ccc(C)cc1 | 1.23 | 1.18 | 0.389 | 0.844 | 0.633 | -0.0931 | 3.2 | 0.333 | 0.803 | 1.1 (inactive)
NC(=O)NCC#Cc1ccc2c(c1)[C@]1(C(=O)N2)[C@H](c2ccc(OCCO)cc2)N2[C@H](c3ccccc3)[C@H](c3ccccc3)OC(=O)[C@H]2[C@@H]1C(=O)O | 1.21 | -1.59 | -0.333 | 0.755 | -0.044 | -0.498 | -1.15 | -0.601 | 1.22 | -1.6 (inactive)
Cc1ccc(F)cc1S(=O)(=O)N[C@H]1CCN(Cc2ccc(OC(C)C)cc2)C1 | 0.6 | -0.296 | -0.198 | -0.71 | 0.855 | 0.157 | 1.3 | 1.1 | -0.6 | -0.557 (inactive)
COc1cc(C(O)C2C=CC3C(=O)N(c4ccccc4)C(=O)C3N2Nc2ccccc2)cc(OC)c1OC (stereo not given) | 1.04 | 1.21 | 0.655 | 1 | 1.14 | -0.085 | -0.193 | -0.383 | 1.24 | -0.171 (inactive)

Compound | composite z-score [1] | composite z-score [2] | composite z-score [3] | composite z-score [4] | composite z-score [5] | composite z-score [6] | z-score [7] | composite z-score (Lefty1) | composite z-score [8] | z-score [9]
COC(=O)[C@@]1(Cc2ccccc2)[C@H]2c3cc(C(=O)N(C)C)n(Cc4ccc(S(C)(=O)=O)cc4)c3C[C@H]2CN1C(=O)c1ccccc1 | 3.21 | 0.884 | 1.31 | 0.989 | -0.0741 | -0.277 | -0.699 | -0.367 | 1.13 | 1.6 (inactive)
COc1ccc([Si](C)(C)[C@@H]2[C@@H](CC(=O)N(CCO)Cc3ccccc3)O[C@]3(C(=O)N(Cc4ccc(I)cc4)c4ccccc43)[C@H]2C)cc1 | 1.9 | 0.32 | 0.385 | 0.391 | 1.49 | 1.66 | -0.472 | 1.53 | -0.0349 | 0.249 (inactive)
CC1CC/C=C\[C@H]2OC34C=CCN(Cc5ccccc5)C(=O)[C@H]3N(CCCCCCO)C(=O)[C@@H]4C2C(=O)O1 (stereo not given in full) | 0.607 | -0.415 | -0.28 | -1.31 | -0.909 | -0.808 | 0.856 | -0.869 | -0.51 | -1.51 (inactive)
CC(C)N1C(=O)c2ccccc2[C@@H](C(=O)NCC(F)(F)F)[C@@H]1c1ccc(CO)cc1 | -0.0668 | 0.0715 | 0.284 | -0.537 | 0.527 | 0.0683 | 1.41 | -0.232 | -0.348 | -0.189 (inactive)
C=CCOC(=O)[C@H]1[C@@H]2C(=O)O[C@@H](c3ccccc3)[C@@H](c3ccccc3)N2[C@@H](c2ccc(OCCOC(=O)[C@H]3C[C@H]4C(=O)N[C@@H](CC(C)C)C(=O)N4[C@H]3c3ccc(O)cc3)cc2)[C@]12C(=O)Nc1ccccc12 | 0.1 | 1.26 | 0.66 | 0.8 | 1.36 | 1.79 | -1.48 | 1.39 | 0.624 | -0.782 (inactive)
Cc1ccc(S[C@]2(C(=O)NC3CC3)CC(=O)N(C(C)C)[C@@H]2c2ccc(CO)cc2I)cc1 | 1.49 | 0.882 | 0.411 | -0.36 | 0.536 | -0.471 | 0.51 | 0.303 | 0.969 | 1.29 (inactive)
C[C@]1(C(=O)O)c2ccccc2C(=O)N(Cc2cc(F)cc(C(F)(F)F)c2)[C@H]1c1ccc(CO)cc1 | 0.201 | 0.349 | 0.263 | 0.955 | 0.88 | 0.299 | -1.06 | 0.956 | 0.0471 | 0.759 (inactive)
CN1C(=O)[C@@H]2[C@@H](CC(COc3ccccc3)=C3[C@@H](CCc4ccccc4)OB(O)C[C@@H]32)C1=O | -0.526 | -0.211 | -0.175 | 0.48 | 0.127 | -0.0572 | 0.208 | -0.0163 | 0.469 | -0.326 (inactive)
NC(=O)N1C(=O)C2C(C1=O)C1C=C(CCCO)C2C(C2CC2)N1Cc1sc2ccccc2c1Cl (stereo not given) | 2.4 | 0.802 | 0.284 | 0.795 | 0.539 | 0.983 | 0.898 | 0.587 | 0.661 | -2.2 (inactive)
C=CCN1C(=O)[C@]2(O[C@H](CCn3cc([C@H](O)c4ccccc4)nn3)[C@@H]([Si](C)(C)c3ccc(OC)cc3)[C@@H]2C)c2cc(NC(=O)c3ccc(OC)cc3)ccc21 | 0.66 | 0.499 | 0.748 | 0.0903 | 1.23 | 0.307 | 0.997 | 0.794 | 0.422 | -1.16 (inactive)
CC(C)=CCCC(C)=CC(O)C1C=CC2C(=O)NC(=O)C2N1Nc1ccccn1 (stereo not given) | 1.97 | 1.08 | -0.097 | 0.868 | 1.39 | 1.7 | 0.966 | 1.54 | 0.73 | -1.17 (inactive)
C=CCOC(=O)[C@@H]1[C@H]2C(=O)O[C@H](c3ccccc3)[C@H](c3ccccc3)N2[C@H](c2ccc(OCCOC(=O)[C@H]3C[C@H]4C(=O)N[C@@H](CCCCN(C)C)C(=O)N4[C@H]3c3ccc(O)cc3)cc2)[C@@]12C(=O)Nc1ccc(I)cc12 | 1.2 | 1.17 | 1.03 | 0.541 | 1.4 | 1.37 | -0.641 | 1.58 | 0.538 | -4.54 (inactive)
COCCOC(=O)N1C(=O)[C@@]2(c3cc(C#CCC(C(=O)OC)C(=O)OC)ccc31)[C@H](C(N)=O)[C@H]1C(=O)O[C@H](c3ccccc3)[C@H](c3ccccc3)N1[C@@H]2c1ccc(O)cc1 | 2.22 | 1.23 | 0.601 | 0.92 | 1.33 | 0.468 | -2.31 | 1 | 1.06 | -0.878 (inactive)
COCCOC(=O)N1C(=O)[C@@]2(c3cc(C#CCCO)ccc31)[C@H](C(N)=O)[C@H]1C(=O)O[C@H](c3ccccc3)[C@H](c3ccccc3)N1[C@@H]2c1ccccc1OCCO | 3.07 | 1.21 | 0.425 | 0.897 | 1.19 | 0.516 | -0.256 | 0.673 | 0.713 | -0.683 (inactive)
COc1ccc(C(O)C2C=CC3C(=O)NC(=O)C3N2Nc2ccc(Cl)cc2Cl)c2ccccc12 (stereo not given) | 1.54 | 1.15 | 0.486 | 0.925 | 0.797 | -0.19 | -0.209 | -0.0846 | 1.19 | -1.93 (inactive)
C[N+](C)(C)CCCC[C@@H]1NC(=O)[C@@H]2C[C@H](C(=O)NCc3ccc(F)cc3)[C@H](c3ccc(O)cc3)N2C1=O | 0.928 | -0.321 | 0.951 | -0.965 | 1.34 | 1.6 | 0.526 | 0.0338 | -0.3 | -0.41 (inactive)
